The list is not random: actives were taken first. Their share in the collection is about 4.6%.
Mdm2-MdmX inh – human Mdm2/MdmX binding inhibition; inhibition, % at 8 µM; O15151+Q00987; SaOS-2 split-luciferase Mdm2/MdmX complementation, luminescence; actives 3% (n = 330,000);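 active means inhibition of at least 50% at 8 µM in the primary screen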
CF NFkB block – blocks PAF-induced NF-kB reporter in cystic fibrosis cells; KKLEB NF-kB-GFP reporter, GFP fluorescence overnight; inhibition, % at 5 µM; actives 0.86% (n = 360,000);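 active means at least 50% inhibition at 5 µM, scaled per plate between neutral and stimulator controls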;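 further: PAF is a Pseudomonas aeruginosa culture filtrate used as stimulus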
ABHD5-PLIN5 inh – inhibitors of human ABHD5-perilipin-5 interaction. Split G. princeps luciferase complementation, luminescence, 4 h. inhibition, % at 4 µM. Q00G26+Q8WTS1. actives 0.78% (n = 360,000);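 active means inhibition above the mean inhibition across every tested compound plus 3 SD, cut at about 22% in these data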
HIF-2a block – inhibitors of HIF-2a | 786-0 RCC cells HIF-2a reporter, luciferase luminescence, overnight | actives 0.72% (n = 360,000) | inhibition, % at 18.8 µM;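 active means inhibition of the luminescence signal of 40% or more relative to plate controls, in a single-dose primary screen at 18.75 µM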
KKLEB tox – CF airway cell cytotoxicity counter-screen. KKLEB CF airway cells viability, ATPlite luminescence, overnight; active compounds read low; cells stimulated with P. aeruginosa culture filtrate. activity change (cytotoxicity), % at 5 µM. actives 0.36% (n = 360,000). AID 602141;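 active means corrected activity change at or below -50% at 5 µM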
Peg3 prom inh – Peg3 promoter activity inhibition. actives 1.7% (n = 360,000). inhibition, % at 20 µM. HeLa PEG-Prom luciferase reporter, luminescence, overnight;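 active means inhibition of at least 50% at 20 µM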
Of the large screens only hits and unclear results are named; the others gave an inactive call.

Cc1ccc(S(=O)(=O)N2[C@@H](c3ccc(C(C)(C)C)cc3)C(C(=O)O)=CC[C@H]2c2ccc(Cl)cc2)cc1	none
C=CC(=O)Nc1cccc(Oc2ccnc(Nc3ccc(N4CCN(C)CC4)cc3)n2)c1	CF NFkB block 63.3, HIF-2a block 58.5, Peg3 prom inh 51.8 (no result: Mdm2-MdmX inh)
O=C1c2ccccc2C(=O)c2cc(N3CCCCC3)ccc21	KKLEB tox -63 (no result: Mdm2-MdmX inh)
C[C@]12CCC(=O)C=C1CC[C@@H]1[C@@H]2[C@@H](O)C[C@@]2(C)[C@H]1CC[C@]2(O)C(=O)COC(=O)CCC(=O)O	CF NFkB block 75
CCC(CC)C(=O)OCC(=O)C1(O)CCC2C3CCC4=CC(=O)CCC4(C)C3C(O)CC21C (stereo not drawn)	CF NFkB block 64 (no result: Mdm2-MdmX inh)
c1nc(NCc2ccc3c(c2)OCO3)c2cc(-c3ccc4c(c3)OCCO4)ccc2n1	none
Cc1ccc(NNC(=O)C(O)(c2cccc(C(F)(F)F)c2)c2cccc(C(F)(F)F)c2)cc1	Peg3 prom inh 67
O=C(CCCN1C(=O)/C(=C/c2ccccc2Cl)SC1=S)NNC(=O)c1cccnc1	HIF-2a block 84.2
Cc1onc(C(=O)N2CCN(c3ccccc3)CC2)c1[N+](=O)[O-]	none
CCOC(=O)C1(C)C(=O)CC2c3nc4ccccc4cc3CN2C1=O (stereo not drawn)	none (no result: Mdm2-MdmX inh)
Cc1nn(Cc2ccccc2)c(C)c1CNC(=O)CN=C1NS(=O)(=O)c2ccccc21	none
N#C/C(=N\Nc1ccc(S(=O)(=O)N2CCc3ccccc32)cc1)C(N)=S	CF NFkB block 58
Cc1ccc2nc(-c3ccccc3)c(Cc3cccc(F)c3)n2c1	none (no result: Mdm2-MdmX inh, CF NFkB block, KKLEB tox, Peg3 prom inh)
O=S(=O)(Nc1ccccc1F)c1cccc(NC(=S)NCCN2CCOCC2)c1	none
CCC(C)(C)n1nnnc1C(c1ccccc1F)N1CCN(C(=O)c2ccco2)CC1 (stereo not drawn)	none
Cc1cc(=O)oc2c(N)nccc12	ABHD5-PLIN5 inh 22.1 (no result: Mdm2-MdmX inh)
COc1ccc2cc(C(=O)Nc3ccc(S(N)(=O)=O)cc3)sc(=O)c2c1OC	Peg3 prom inh 79
O=C(c1ccccc1)c1ccc2nc(-c3ccco3)c(-c3ccco3)nc2c1	ABHD5-PLIN5 inh 29
CCn1ncc(C2=NOC(C(=O)NCc3ccc(OC)cc3)C2)c1C (stereo not drawn)	none (no result: Mdm2-MdmX inh)
CCc1cccc(NC(=O)CSC2=NS(=O)(=O)c3ccccc32)c1	Peg3 prom inh 68
N#Cc1ccccc1OCC(=O)Nc1cc(S(=O)(=O)N2CCCCC2)ccc1N1CCOCC1	none (no result: Mdm2-MdmX inh)
CCOc1ccc(CCn2c(-c3ccco3)nc3ccccc3c2=O)cc1OCC	Peg3 prom inh 54
Cc1cc2nc(CN(C)C(=O)C3CCC(=O)N(C4CCCC4)C3)[nH]c2cc1C (stereo not drawn)	none (no result: Mdm2-MdmX inh)
CCc1nc2c(OCc3ccccc3)cccn2c1N(C)C(=O)C(C)C	none (no result: Mdm2-MdmX inh)
O=C(c1cn(Cc2ccccc2)nc1-c1cccnc1)N1CCN(Cc2ccccc2)CC1	Peg3 prom inh 98
COc1ccc2cc(C(=O)Nc3ccccc3)sc(=O)c2c1OC	none

High-throughput results as filed in PubChem BioAssay.
